Our source for the composite z-score and z-score values is PubChem BioAssay.

Test [1] is described as follows: binders of probe aFSTL3 on microarray, primary screen, stem cell growth factor project, biochemical, small-molecule microarray, fluorescence 635/667 (AID 1064).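 Also: measures binding of the biotinylated anti-FSTL3 antibody to printed compounds.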 To be noted: higher = more signal.
Test [2] in a line: binders from COS7 lysate, DM2A8 probe, primary screen, torsin A project, cell lysate, small-molecule microarray, fluorescence 635/667 (AID 1065). To be noted: higher = more signal, COS7 lysate expressing mutant human TOR1A.
Test [3] in a line: binders of probe aFGF2 on microarray, primary screen, stem cell growth factor project, biochemical, small-molecule microarray, fluorescence 635/667 (AID 1067).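 Also: measures binding of biotinylated aFGF2 protein to printed compounds on slides; z-score merges feature fluorescence and signal-to-noise across triplicate slides.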 To be noted: higher = more signal.
A short description of test [4]: binders of probe aFGF10 on microarray, primary screen, stem cell growth factor project, biochemical, small-molecule microarray, fluorescence 635/667 (AID 1071).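 Also: score merges 667 nm spot intensity and signal to noise from triplicate slides.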 To be noted: higher = more signal.
Test [5] has as its target Neurogenic locus notch homolog protein 2 (Homo sapiens) (UniProt Q04721). The experiment in a line: Notch2 binders on small-molecule microarrays, primary screen, biochemical, small-molecule microarray, 635 nm fluorescence, stem cell growth factors (AID 1073). The conditions noted are these: Notch2 binding, higher = more signal.
Test [6] concerns the target Pro-neuregulin-1, membrane-bound isoform (Homo sapiens) (UniProt Q02297). The experiment in a line: NRG1 binders on small-molecule microarrays, primary screen, psychiatric disease protein project, biochemical, small-molecule microarray, fluorescence 635/667 (AID 1075).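 Also: score combines 667 nm spot fluorescence with signal to noise.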 The conditions noted are these: NRG1 binding, 635 nm fluorescence, higher = more signal.
Test [7] relates to Neuregulin-1 EGF-like domain. The test can be described thus: binders of neuregulin-1 EGF-like domain, primary screen, biochemical, small-molecule microarray, 635 nm fluorescence (AID 1081).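 Also: binding of the protein to compounds printed on small-molecule microarray slides.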 The conditions noted are these: small-molecule microarray binding, higher = more signal.
Test [8] can be described thus: FRG1 promoter luciferase signal modulators, primary screen, FRG1 inhibition for FSHD, cell-based, C2C12 myotubes, firefly/Renilla luciferase, luminescence (AID 1084). The conditions noted are these: higher = more signal, called active from +8 up or from −8 down.
Test [9] can be described thus: binders of probe aFST on microarray, primary screen, stem cell growth factor project, biochemical, small-molecule microarray, fluorescence 635/667 (AID 1086).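 Also: score merges 667 nm fluorescence with signal-to-noise of each printed compound spot.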 To be noted: higher = more signal.
Test [10] in a line: binders of probe aHhip on microarray, primary screen, stem cell growth factor project, biochemical, small-molecule microarray, fluorescence 635/667 (AID 1087).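 Also: score merges spot fluorescence at 667nm with spot signal to noise ratio.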 The conditions noted are these: higher = more signal.

The source made the active and inactive calls.

Sequence of Pro-neuregulin-1, membrane-bound isoform (Homo sapiens) (Q02297 whole entry, looked up, the tested form may be a part, canonical isoform): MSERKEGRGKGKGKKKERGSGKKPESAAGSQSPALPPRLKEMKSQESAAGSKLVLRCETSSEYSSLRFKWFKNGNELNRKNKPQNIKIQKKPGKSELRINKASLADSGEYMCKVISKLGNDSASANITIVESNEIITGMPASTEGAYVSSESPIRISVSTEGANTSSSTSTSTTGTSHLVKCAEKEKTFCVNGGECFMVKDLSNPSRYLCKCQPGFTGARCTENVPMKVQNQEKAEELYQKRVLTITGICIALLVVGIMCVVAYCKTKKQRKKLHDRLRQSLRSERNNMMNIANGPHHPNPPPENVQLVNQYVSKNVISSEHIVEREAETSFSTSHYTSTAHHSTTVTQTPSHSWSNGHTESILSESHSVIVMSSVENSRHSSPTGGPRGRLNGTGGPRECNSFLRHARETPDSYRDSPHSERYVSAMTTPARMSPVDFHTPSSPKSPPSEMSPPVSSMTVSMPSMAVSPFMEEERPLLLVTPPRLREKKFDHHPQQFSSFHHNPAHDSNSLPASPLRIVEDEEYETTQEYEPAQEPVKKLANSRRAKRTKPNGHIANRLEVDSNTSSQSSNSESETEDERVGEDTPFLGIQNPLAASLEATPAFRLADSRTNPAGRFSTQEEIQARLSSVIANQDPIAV
Sequence of Neurogenic locus notch homolog protein 2 (Homo sapiens) (Q04721 whole entry, looked up, canonical isoform): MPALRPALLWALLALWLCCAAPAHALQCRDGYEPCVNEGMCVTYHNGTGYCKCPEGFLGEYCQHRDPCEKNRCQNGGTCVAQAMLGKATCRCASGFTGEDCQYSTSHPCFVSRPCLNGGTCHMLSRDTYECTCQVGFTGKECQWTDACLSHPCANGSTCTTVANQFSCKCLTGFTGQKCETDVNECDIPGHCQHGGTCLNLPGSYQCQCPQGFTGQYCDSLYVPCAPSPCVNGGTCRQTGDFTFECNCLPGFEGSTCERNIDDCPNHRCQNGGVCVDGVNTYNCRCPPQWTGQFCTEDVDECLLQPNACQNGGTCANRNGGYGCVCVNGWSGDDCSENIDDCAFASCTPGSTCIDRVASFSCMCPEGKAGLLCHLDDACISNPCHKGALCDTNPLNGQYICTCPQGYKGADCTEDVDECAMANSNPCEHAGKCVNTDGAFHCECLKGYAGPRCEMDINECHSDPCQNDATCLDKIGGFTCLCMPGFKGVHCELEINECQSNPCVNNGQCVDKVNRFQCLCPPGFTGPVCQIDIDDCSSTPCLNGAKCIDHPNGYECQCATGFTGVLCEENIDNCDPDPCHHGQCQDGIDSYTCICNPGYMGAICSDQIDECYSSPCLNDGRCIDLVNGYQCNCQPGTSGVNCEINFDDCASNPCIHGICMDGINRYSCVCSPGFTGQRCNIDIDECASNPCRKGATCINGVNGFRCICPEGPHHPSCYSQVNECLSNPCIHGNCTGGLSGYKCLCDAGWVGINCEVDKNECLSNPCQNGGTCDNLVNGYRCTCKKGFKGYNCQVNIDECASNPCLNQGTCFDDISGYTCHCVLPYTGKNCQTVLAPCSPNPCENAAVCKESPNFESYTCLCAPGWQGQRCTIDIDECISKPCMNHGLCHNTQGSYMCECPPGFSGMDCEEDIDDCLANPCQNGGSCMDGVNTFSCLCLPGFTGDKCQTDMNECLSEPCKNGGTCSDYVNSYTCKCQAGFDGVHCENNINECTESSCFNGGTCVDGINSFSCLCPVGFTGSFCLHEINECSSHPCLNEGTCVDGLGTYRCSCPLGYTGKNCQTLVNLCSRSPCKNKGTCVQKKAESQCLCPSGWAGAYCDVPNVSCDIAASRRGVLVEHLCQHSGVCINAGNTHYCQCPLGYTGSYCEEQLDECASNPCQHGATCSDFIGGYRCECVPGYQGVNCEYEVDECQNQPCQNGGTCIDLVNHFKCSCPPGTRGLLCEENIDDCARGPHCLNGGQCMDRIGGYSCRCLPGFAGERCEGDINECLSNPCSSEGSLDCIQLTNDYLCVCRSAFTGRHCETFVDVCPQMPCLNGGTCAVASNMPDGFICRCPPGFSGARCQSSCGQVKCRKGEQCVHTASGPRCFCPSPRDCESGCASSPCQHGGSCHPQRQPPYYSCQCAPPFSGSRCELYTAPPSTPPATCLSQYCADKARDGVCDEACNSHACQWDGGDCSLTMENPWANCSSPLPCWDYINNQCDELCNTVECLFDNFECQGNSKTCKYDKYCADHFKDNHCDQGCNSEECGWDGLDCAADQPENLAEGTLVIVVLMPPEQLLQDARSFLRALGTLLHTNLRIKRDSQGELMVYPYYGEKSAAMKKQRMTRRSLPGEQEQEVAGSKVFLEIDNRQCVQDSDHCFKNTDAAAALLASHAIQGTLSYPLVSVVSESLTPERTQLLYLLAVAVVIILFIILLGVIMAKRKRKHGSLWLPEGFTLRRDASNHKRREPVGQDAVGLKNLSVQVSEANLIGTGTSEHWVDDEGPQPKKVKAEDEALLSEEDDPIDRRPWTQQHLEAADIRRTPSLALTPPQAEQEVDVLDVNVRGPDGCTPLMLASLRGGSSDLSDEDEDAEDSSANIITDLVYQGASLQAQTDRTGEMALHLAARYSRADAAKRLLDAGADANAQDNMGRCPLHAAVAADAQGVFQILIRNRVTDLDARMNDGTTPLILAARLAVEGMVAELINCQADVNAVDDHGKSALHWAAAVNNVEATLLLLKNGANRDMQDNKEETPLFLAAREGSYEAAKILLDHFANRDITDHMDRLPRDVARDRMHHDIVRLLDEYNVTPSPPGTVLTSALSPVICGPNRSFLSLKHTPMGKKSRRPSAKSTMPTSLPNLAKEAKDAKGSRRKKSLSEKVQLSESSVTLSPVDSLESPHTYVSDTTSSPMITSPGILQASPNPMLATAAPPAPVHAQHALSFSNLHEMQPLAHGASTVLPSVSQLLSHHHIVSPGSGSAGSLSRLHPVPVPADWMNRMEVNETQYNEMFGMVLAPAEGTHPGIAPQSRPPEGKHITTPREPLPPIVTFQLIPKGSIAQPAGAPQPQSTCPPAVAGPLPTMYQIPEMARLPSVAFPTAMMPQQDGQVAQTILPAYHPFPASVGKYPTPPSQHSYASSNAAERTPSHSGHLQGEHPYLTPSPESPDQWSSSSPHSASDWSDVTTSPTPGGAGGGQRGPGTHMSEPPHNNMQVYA

As for `COCCOC(=O)N1C(=O)[C@@]2(c3ccccc31)[C@H](C(=O)N1CCN(c3ncccn3)CC1)[C@H]1C(=O)O[C@H](c3ccccc3)[C@H](c3ccccc3)N1[C@@H]2c1ccccc1OCCO`, the composite z-score in [1] was -0.287; in test [2] it was 0.514; in [3], 0.168; in test [4] it was 0.7; in test [5] it was 0.827; in test [6], 0.111. Further, the composite z-score is 1.13 in test [7], 0.244 in [9] and -0.0919 in [10]. Moreover, the z-score in test [8] was -1.12 (inactive).
For the compound `CCCC[C@H]1C[C@@H]1[C@@H]1N(C(C)=O)[C@H](c2cccc(OC)c2)CC12CC2`, the composite z-score in test [1] is 0.116; in [2], -0.303; in test [3], -0.0235; in test [4], 0.186; in test [5], 0.798; in test [6], -0.106. Further, the composite z-score in [7] was -0.175; in test [9], 0.657; in test [10] it was -0.0645. For the same compound, in [8], the z-score is 1.8 (inactive).
Consider `CC1CC/C=C\[C@H]2OC34C=CCN(c5ccc(Cl)cc5)C(=O)[C@H]3N(CCCCCCO)C(=O)[C@]4(C)C2C(=O)O1` (stereo not given in full), for which the composite z-score in test [1] was -0.147; in test [2], -0.965; in test [3] it was -0.176; in [4], -0.219; in test [5], -0.705; in test [6], 0.639. For the same compound, the composite z-score in test [7] is 1.52; in test [9], -0.56; in test [10], -0.204. In addition, in [8], the z-score is 0.975 (inactive).
On to `COc1ccc([Si](C)(C)[C@H]2[C@H](CCO)O[C@@]3(C(=O)N(Cc4ccc(NC(=O)[C@H](C)O)cc4)c4ccccc43)[C@@H]2C)cc1`, for which the composite z-score in [1] was -0.184; in test [2], 0.485; in test [3], -0.0508; in test [4] it was 0.663; in [5] it was 1.19; in [6], 1.54. For the same compound, the composite z-score in [7] came out at 1.19; in [9] it was 0.292; in test [10], 0.0401. Further, the z-score in test [8] was -4.06 (inactive).
On to `CCCN1C(=O)[C@]2(CCC(=O)OC(C)(C)C)N=C(c3ccc(OCCCO)cc3)O[C@@H]2c2ccccc21`, for which the composite z-score in test [1] was 0.678; in test [2] it was 1.24; in [3], -0.0136; in test [4], 0.152; in [5], 0.399; in test [6], 0.421. In addition, the composite z-score in test [7] is 1.07; in test [9], 0.0678; in test [10], -0.0645. Also, the z-score in [8] was 0.177 (inactive).
On to `COCCOC(=O)N1C(=O)[C@@]2(c3ccccc31)[C@H](c1ccc(O)cc1)N1[C@H](c3ccccc3)[C@H](c3ccccc3)OC(=O)[C@H]1[C@@H]2C(=O)N1CCCCCCC1`, for which the composite z-score in [1] worked out at 3.84; in [2] it was 1.88; in [3], 0.949; in [4] it was 0.802; in [5], 1.07; in test [6], 2.5. The composite z-score in test [7] turned out to be 1.29; in [9], 3.5; in test [10] it was 3.27. Moreover, the z-score in test [8] is -3.25 (inactive).
Regarding `C=CCC(OC(C)=O)[C@@H]1[C@@H](N(Cc2ccc(-c3ccccc3)cc2)C(=O)c2cccc3ccccc23)c2cc(OCCCO)ccc2N1C(=O)Cc1ccc(OC)cc1` (stereo not given in full), the composite z-score in [1] is 0.0714; in test [2], -0.205; in test [3] it was -0.108; in [4], -0.234; in test [5] it was -0.559; in [6] it was -0.229. The values for the composite z-score in test [7], in test [9] and in [10] were -0.757, 0.165 and 3.52, respectively. Further, the z-score in [8] is -0.72 (inactive).
As to `Cc1ccc(S[C@]2(C(=O)NC(C)C)CC(=O)N(C3CCCCC3)[C@@H]2c2ccc(CO)cc2I)cc1`, the composite z-score in [1] is -0.183; in test [2], 2.15; in test [3] it was -0.0257; in [4], 0.308; in test [5], 0.777; in test [6], 0.897. Moreover, the composite z-score was 1.33 in [7], 0.276 in test [9] and -0.399 in [10]. Besides, the z-score in test [8] is -4.76 (inactive).
In the case of `N#Cc1ccc(-c2cccc(=O)o2)cc1`, the composite z-score was -0.5 in test [1]; 0.316 in test [2]; -0.103 in test [3]; 0.248 in [4]; 0.601 in test [5]; 0.114 in test [6]. Moreover, the composite z-score in test [7] is 0.678; in [9], 0.445; in [10] it was -0.166. Also, the z-score in test [8] was 0.563 (inactive).
As for `O=C1C[C@]2(c3ccc([N+](=O)[O-])cc3)C(=O)N(C3CC3)c3cc(CO)ccc3[C@H]2N1C1CCCCC1`, the composite z-score was -0.351 in test [1]; -0.124 in [2]; -0.164 in test [3]; 0.097 in test [4]; -0.0343 in test [5]; -0.123 in test [6]. Also, the composite z-score was -0.0608 in test [7], -0.0927 in [9] and -0.236 in test [10]. Also, the z-score in [8] is 0.413 (inactive).
Turning to `COc1cc(C(O)C2C=CC3C(=O)N(c4ccccc4)C(=O)C3N2Nc2ccccc2)cc(OC)c1OC` (stereo not given), the composite z-score in test [1] is 0.251; in test [2] it was 0.36; in test [3], 0.218; in test [4] it was 1.14; in test [5], 1.68; in test [6], 1.92. Moreover, the composite z-score in test [7] was 1.17; in test [9], 1.48; in test [10], 0.189. Further, in test [8], the z-score is 1.07 (inactive).
On to `COC(=O)[C@]1(Cc2ccccc2)N=C(c2ccc(OCCCO)cc2)O[C@@H]1c1ccccc1CN=[N+]=[N-]`, for which the composite z-score in test [1] is 0.278; in test [2], -0.235; in test [3], -0.0266; in test [4] it was -0.214; in [5], 0.582; in [6], 0.718. Further, the results for the composite z-score in test [7], in test [9] and in test [10] were 1.29, 0.693 and -0.134, respectively. Also, the z-score in [8] is 1.48 (inactive).
Turning to `CC1CC/C=C\[C@H]2OC34C=CCN(CCN5CCOCC5)C(=O)[C@H]3N(CCCO)C(=O)[C@@H]4C2C(=O)O1` (stereo not given in full), the composite z-score was -0.215 in [1]; 0.0721 in test [2]; -0.183 in [3]; -0.0957 in test [4]; -0.475 in test [5]; -0.376 in [6]. The values for the composite z-score in test [7], in [9] and in [10] were 1.07, -0.354 and -0.0994, respectively. The z-score in test [8] was 0.149 (inactive).
Regarding `O=C1O[C@@H](c2ccccc2)[C@@H](c2ccccc2)N2[C@@H](c3ccccc3OCCO)[C@]3(C(=O)Nc4ccc(C#CCCO)cc43)[C@@H](C(=O)NC[C@H](O)c3ccccc3)[C@H]12`, the composite z-score worked out at 0.13 in [1]; 1.2 in test [2]; 0.277 in test [3]; 0.0012 in test [4]; 0.381 in [5]; 1.63 in test [6]. Further, the composite z-score in [7] came to 1.36; in test [9] it was 0.372; in test [10], 0.192. Moreover, the z-score in test [8] was -2.14 (inactive).
As for `C=CCN1Cc2ccccc2[C@H]2OC(c3ccc(OCCCO)cc3)=N[C@@]2(CCS(=O)(=O)c2ccccc2)C1=O`, the composite z-score in [1] was determined as 1.14; in test [2] it was 0.852; in test [3], 0.0814; in test [4], 0.201; in test [5], 1.47; in [6], 1.61. The composite z-score in test [7] is 1.35; in test [9], 0.932; in [10] it was -0.226. In addition, in test [8], the z-score was -0.908 (inactive).
With `CC(C)=CCCC=C(C)C(O)C1C=CC2C(=O)N(c3ccccc3)C(=O)C2N1Nc1ccc(C#N)cc1` (stereo not given), the composite z-score turned out to be 0.314 in test [1]; 0.146 in [2]; 0.126 in test [3]; 0.178 in [4]; 1.51 in test [5]; 1.93 in [6]. The composite z-score is 1.23 in test [7], 0.257 in test [9] and -0.382 in [10]. Besides, in test [8], the z-score is -1.36 (inactive).
As to `CO[C@H]1O[C@H](CO)[C@@H](OC(=O)Nc2ccccc2-c2ccccc2)[C@H](OC(=O)Nc2ccccc2)[C@H]1OC(=O)Nc1ccccc1`, the composite z-score in test [1] was 0.164; in test [2], 0.514; in test [3] it was -0.0067; in test [4] it was 1.25; in [5], 1.48; in [6], 1.55. Moreover, the composite z-score in test [7] was 1.33; in test [9] it was 0.941; in [10] it was -0.0237. Besides, in test [8], the z-score is 1.66 (inactive).
